According to PubChem BioAssay (NCI):
The panel holds about 79,000 compounds, 15% with a hit somewhere; the sample as a whole holds those more often. Cut-off read from the data, not from the text of the source: active = growth inhibition above about 70%; inactive = the rest.

Columns and labels:
[1] = NCI Yeast Anticancer Drug Screen. Data for the rad50 strain (AID 155);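 note: 0% = growth of vehicle-only cultures of the same strain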; settings: S. cerevisiae rad50 strain growth inhibition; at 50.0 µM; stronger effect = higher value
In short: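 Yeast carrying a defined DNA repair defect were exposed to test compounds, and growth was compared with vehicle-treated controls to give percent inhibition.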

[2] = NCI Yeast Anticancer Drug Screen. Data for the mec2-1 strain (AID 157); settings: S. cerevisiae mec2-1 strain, at 50.0 µM, stronger effect = higher value
In short: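 Readout is yeast growth inhibition, normalised to vehicle-treated controls, in the mec2-1 strain exposed to compound.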

[3] = NCI Yeast Anticancer Drug Screen. Data for the sgs1 mgt1 strain (AID 161);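 note: 0% = growth of cultures given vehicle only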; settings: S. cerevisiae sgs1 mgt1 strain, at 50.0 µM, stronger effect = higher value
In short: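 Percent growth inhibition was derived by comparing compound-exposed mutant yeast with vehicle-exposed cultures. The strain carries alterations in DNA damage repair.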

[4] = NCI Yeast Anticancer Drug Screen. Data for the cln2 rad14 strain (AID 165);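 note: 0% = growth equal to vehicle treated cultures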; settings: S. cerevisiae cln2 rad14 strain, at 50.0 µM, stronger effect = higher value
In short: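 Relative to vehicle controls, growth inhibition of compound-treated cln2 rad14 yeast was recorded.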

[5] = NCI Yeast Anticancer Drug Screen. Data for the bub3 strain (AID 167); settings: S. cerevisiae bub3 mutant strain, at 50.0 µM, stronger effect = higher value
In short: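 Compounds were applied to a genetically altered yeast strain carrying a cell-cycle control defect. Growth inhibition was scored against vehicle-treated controls.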

[6] = NCI Yeast Anticancer Drug Screen. Data for the mlh1 rad18 strain (AID 175); settings: S. cerevisiae mlh1 rad18 strain growth inhibition; at 50.0 µM; stronger effect = higher value
In short: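 Test agents were incubated with a yeast strain of defined genotype (DNA damage repair defect). Inhibition of growth was derived by comparison with vehicle-exposed cultures.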

Measured: growth inhibition

NC(CCCCC(N)C(=O)c1ccccc1)C(=O)c1ccccc1 (stereo unspecified)
inactive: [1] -11.9% | [2] -7.45% | [3] -4.85% | [4] -15.9% | [5] 1.55% | [6] 3.25%

COc1cccc(CCNC(=O)Cc2ccccc2CCO)c1
inactive: [1] -5.8% | [2] -7.8% | [3] -46.8% | [4] 9.35% | [5] -37.9% | [6] -53.8%

Cc1cc(=O)[nH]c2ccc(Cc3ccc(Cl)cc3)cc12
inactive: [1] 12.8% | [2] 1.75% | [3] 4.9% | [4] 7.6% | [5] 3.1% | [6] 1.65%

O=C(O)C(Cc1cccs1)(Cc1cccs1)C(=O)O
inactive: [1] -9% | [2] -4.6% | [3] -2.9% | [4] -18.7% | [5] -9.75% | [6] -2.2%

O=[N+]([O-])c1c(Nc2ccccc2)ncnc1Nc1ccccc1
inactive: [1] -33.9% | [2] -15.9% | [3] -9.6% | [4] 3.45% | [5] -10.6% | [6] 1.05%

COc1ccc(N=Cc2c(O)c(O)c(C(C)C)c3cc(C)c(-c4c(C)cc5c(C(C)C)c(O)c(O)c(C=Nc6ccc(OC)cc6)c5c4O)c(O)c23)cc1
inactive: [1] 2.2% | [2] 1.75% | [3] -12.2% | [4] -18.4% | [5] -5.75% | [6] -6.2%

N#C/C(C(=O)NCc1ccccc1)=C(/N)N1CCCC1
inactive: [1] -4.95% | [2] -16.2% | [3] 0.25% | [4] -16.6% | [5] -5.3% | [6] -0.15%

NC(CSSCC(N)=NC1CCCCC1)=NC1CCCCC1
inactive: [1] 6.5% | [2] 3.4% | [3] 13% | [4] 7.35% | [5] -1.45% | [6] 20%

CC1=CC(=O)c2ccc(F)cc2C1=O
inactive: [1] -11.8% | [2] -3.85% | [3] 15% | [4] -2.9% | [5] -7.95% | [6] 13.8%

C=C(C)CS(=O)(=O)Cc1ccccc1
inactive: [1] 14.6% | [2] -10.1% | [3] -1.8% | [4] -40.9% | [5] -4.55% | [6] 7.6%

O=C(O)c1cc2cc(S(=O)(=O)O)ccc2cc1O
inactive: [1] 4% | [2] -0.95% | [3] -6.9% | [4] -25.2% | [5] -11.8% | [6] 30.4%

CN(C)CC(O)C(=O)O (stereo unspecified)
inactive: [1] -12.7% | [2] 20.4% | [3] -5.6% | [4] 7.45% | [5] 3.7% | [6] -13.8%

CCNCCN(CC)CC
inactive: [1] -12.7% | [2] -5.75% | [3] -21.1% | [4] 6.1% | [5] 0% | [6] -17.4%

O=C(Nc1ccc(Cl)cc1)NS(=O)(=O)c1coc2ccccc2c1=O
inactive: [1] 9.65% | [2] 7.3% | [3] -5.75% | [4] 18.6% | [5] 11.6% | [6] 23.1%

COC(=O)Cc1nn2c(nc1=O)sc1ccc3ccccc3c12
inactive: [1] -16.7% | [2] -3.05% | [3] 3.3% | [4] 1.25% | [5] -3.8% | [6] -17.2%

Cc1ccc(S(=O)(=O)N/N=C/c2oc(-c3ccccc3Cl)c(-c3ccccc3Cl)c2[N+](=O)[O-])cc1
inactive: [1] 54.2% | [2] 45.3% | [3] 58.5% | [4] 38.4% | [5] 41.5% | [6] 48.1%

CCOC(=O)C(C#N)=C1CC(C)OC(C)C1 (stereo unspecified)
inactive: [1] 12.3% | [2] 0.65% | [3] 5.85% | [4] -33.6% | [5] 17.4% | [6] 4.15%

COC(=O)CC1(C(=O)OC)Oc2ccc(Br)cc2C(=O)N1c1cccc(Cl)c1Cl (stereo unspecified)
inactive: [1] 52.4% | [2] 13.8% | [3] 46.5% | [4] 40.6% | [5] 52.9% | [6] 54.1%

OC1c2ccccc2CC12Cc1ccccc1C2 (stereo unspecified)
inactive: [1] 36.1% | [2] 38.5% | [3] 37.3% | [4] 23.5% | [5] 26.6% | [6] 13.8%

CCC1(CN(C)C)CC/C(=C\c2ccc(OC)cc2)C1=O (stereo unspecified)
inactive: [1] 8.8% | [2] 4.1% | [3] -9.2% | [4] -6.1% | [5] -5.8% | [6] 27.3%

CNC(=O)N(C)COC
inactive: [1] -2.65% | [2] -10.9% | [3] 2.55% | [4] -0.7% | [5] -40.8% | [6] -5.1%

O=C1C(O)=CC(=C(c2ccccc2)c2ccccc2)c2cc(Br)ccc21
inactive: [1] 33.7% | [2] 26.2% | [3] 44.4% | [4] 8.9% | [5] 11.4% | [6] 34.1%

Nc1ncnc(N)c1NC(=O)CCCc1ccccc1
inactive: [1] 5.85% | [2] 18.6% | [3] -2.95% | [4] 1% | [5] 33.5% | [6] 15.9%

COc1ccc(C(=O)CC(=O)C2CCCCC2=O)cc1 (stereo unspecified)
inactive: [1] -12.5% | [2] -12.3% | [3] -3.4% | [4] -19.8% | [5] 19.3% | [6] -9.05%

CCC(C(CC(=O)c1ccccc1)c1ccccc1)[N+](=O)[O-] (stereo unspecified)
inactive: [1] 9.7% | [2] -0.65% | [3] 0.6% | [4] -42.3% | [5] 10.2% | [6] -5.65%

c1ccc(CSc2ccc3ccccc3c2)cc1
inactive: [1] -4.3% | [2] -20.1% | [3] -13.5% | [4] -51.8% | [5] -4.1% | [6] -29.9%

COc1ccc(C=O)c(Br)c1O
inactive: [1] -0.65% | [2] -6.85% | [3] -14.2% | [4] 22.4% | [5] -12.3% | [6] -16.9%

c1ccc(CNc2ncncc2-c2ccccc2)cc1
inactive: [1] 2.75% | [2] 3.85% | [3] 17.4% | [4] 9.1% | [5] 1.6% | [6] 5.15%

CNC(=O)O[C@H]1C(=O)O[C@@H]2C[C@H]3C(C)=C(O)C(=O)C[C@]3(C)[C@H]3[C@@H](O)[C@H](O)[C@@]4(C(=O)OC)OC[C@]32[C@@H]14
inactive: [1] 24.9% | [2] 16.4% | [3] 1.95% | [4] 7.3% | [5] 14.9% | [6] 16.9%

O=C1CC2C(O)OC(O)C(C1)N2C(=O)OCC(Cl)(Cl)Cl (stereo unspecified)
inactive: [1] 10.8% | [2] -15.9% | [3] -8.55% | [4] 12.6% | [5] -17.4% | [6] -6.6%

CC1=CCCC(C)(C)C1/C=C/C(C)=N/NC(=O)Nc1ccccc1 (stereo unspecified)
inactive: [1] 32.2% | [2] -6.2% | [3] 0.25% | [4] -8.85% | [5] 8.85% | [6] 16.4%

COc1cc2c(cc1OC)C1=NN(c3ccccc3)C(=O)C1CC2 (stereo unspecified)
inactive: [1] 22.8% | [2] 12.6% | [3] 12.3% | [4] -7.2% | [5] 5.55% | [6] 18.8%

COC1OC(CO)C(O)C(NC(=O)[C@H](Cc2ccccc2)NC(=O)OCc2ccccc2)C1O (stereo partly specified)
inactive: [1] 16.6% | [2] 0.75% | [3] 0.95% | [4] 8.65% | [5] 0.45% | [6] 14%

CCOC(=O)/C(C#N)=C1/Sc2c(ncn(/N=C/c3ccc(OC)cc3)c2=O)N1c1ccccc1
inactive: [1] 26.7% | [2] -2.85% | [3] 6.45% | [4] -45.3% | [5] -12.8% | [6] 4.4%

CN1CCN(CC2C(=O)C3CCC2C3)CC1 (stereo unspecified)
inactive: [1] 4.6% | [2] -20.4% | [3] -18.4% | [4] -7.85% | [5] -22.7% | [6] -10.3%

Cc1ccc(C2SC(N)=Nc3c2c(C)nn3C(=O)c2ccccc2O)cc1 (stereo unspecified)
inactive: [1] 8.65% | [2] 16.4% | [3] 34.9% | [4] 5.65% | [5] 10.2% | [6] 12.7%

NC(=O)c1[nH]c(/N=N/c2nc[nH]c2C(N)=O)nc1N
inactive: [1] 24.9% | [2] 21.6% | [3] 9.95% | [4] -17.1% | [5] -4.65% | [6] 16.4%

C/C(N)=N/OCc1ccccc1
inactive: [1] 8.9% | [2] 6.95% | [3] 10.7% | [4] 4.7% | [5] 10.2% | [6] 7.7%

COc1ccc(C(=O)/C=C/c2ccc(OCC(=O)O)cc2)cc1
inactive: [1] 22.6% | [2] 12.3% | [3] 18.1% | [4] 21.8% | [5] -5.75% | [6] 42.8%

ClC1C2c3ccccc3C1C1C2C2(c3ccccc3)OC1(c1ccccc1)c1ccccc12 (stereo unspecified)
inactive: [1] 12.7% | [2] 1.65% | [3] -3.2% | [4] -60.1% | [5] -2% | [6] 0.2%

C/C(=N/NC(N)=S)c1ccc[nH]1
inactive: [1] -18.1% | [2] -14.2% | [3] -3.75% | [4] 20.9% | [5] -39% | [6] -10.4%
